Laboratory results published in PubChem BioAssay (EPA / NIEHS).
“And” between values parts separate entries of the source, which are not always exact repeats. Equal entries are not always repeated. Inconclusive results are not listed. Where a structure was tested more than once in an assay, its records may differ in their call. The source made the active and inactive calls. Rule for the calls: active = hit-call score of the fitted dose curve at least 0.9, where 1 is the maximum; inconclusive = response in the unintended direction; inactive = score below 0.9.

Key:
[1] = TOX21_p53_BLA_p4_viability: Viability Assessment in the Tox21 HCT-116 p53 Agonism Beta-lactamase Assay, Phase 4 (AID 2283597);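 note: hits lower the luminescence signal meaning cytotoxicity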
In short: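 ATP content by CellTiter-Glo luminescence, 30 min RT, read after the beta-lactamase ratio step. Cells: HCT116, 4000/well, compound added after 5 h, exposure 16 h at 37C. Signal loss = reduced viability.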

[2] = TOX21_p53_BLA_p5_viability: Viability Assessment in the Tox21 HCT-116 p53 Agonism Beta-lactamase Assay, Phase 5 (AID 2283600)
In short: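 ATP luminescence (CellTiter-Glo, 30 min, RT) served as the viability read-out, with loss of signal indicating cytotoxicity. Compounds in DMSO were pinned at a 217-fold dilution onto 4000 cells/well and incubated 16 h, 37C.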

[3] = molecular target: Cellular tumor antigen p53 (Homo sapiens) (UniProt P04637); experiment: TOX21_p53_BLA_p4_ratio: Tox21 HCT-116 p53 Agonism Beta-lactamase Assay, Ratio, Phase 4 (AID 2283601)
Chain of Cellular tumor antigen p53 (Homo sapiens) (P04637 whole entry, looked up): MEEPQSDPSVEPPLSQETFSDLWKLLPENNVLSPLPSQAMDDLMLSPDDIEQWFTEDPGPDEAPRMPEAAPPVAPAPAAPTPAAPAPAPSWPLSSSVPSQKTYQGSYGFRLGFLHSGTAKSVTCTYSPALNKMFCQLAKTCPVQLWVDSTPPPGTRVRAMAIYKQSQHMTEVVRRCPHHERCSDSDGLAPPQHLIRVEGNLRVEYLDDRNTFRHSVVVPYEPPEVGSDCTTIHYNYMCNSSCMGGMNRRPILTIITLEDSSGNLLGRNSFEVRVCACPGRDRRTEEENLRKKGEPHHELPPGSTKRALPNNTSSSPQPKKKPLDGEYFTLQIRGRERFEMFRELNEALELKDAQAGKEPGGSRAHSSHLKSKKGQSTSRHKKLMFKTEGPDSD
In short: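 HCT116 cells carrying an inducible beta-lactamase reporter were plated at 4000 cells/well, rested 5 h, then exposed to compounds in DMSO (217-fold dilution) for 16 h at 37C. CCF4-AM substrate was loaded 2 h at room temperature; 460/530 nm emission ratio scored gain-of-signal versus DMSO.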

[4] = Tanguay_ZF_120hpf_MORT_legacy: (Legacy) Oregon State University Tanguay Lab 120 Hour Post-fertilization zebrafish Assay for Mortality (AID 2283633);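 for AC50: fitted as increase in binary mortality versus DMSO negative control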
In short: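 Brightfield scoring of embryo death (binary) at 24 and 120 hpf; static exposure 6–120 hpf, 28C, sealed and foil-covered. Pronase-dechorionated 5D wild-type larvae, single embryo per well. DMSO 0.64% v/v; trimethyltin chloride 5uM positive control.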

[5] = Tanguay_ZF_120hpf_YSE_legacy: (Legacy) Oregon State University Tanguay Lab 120 Hour Post-fertilization zebrafish Assay for Yolk Sac Edema (AID 2283634);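 for AC50: actives raise the incidence of yolk sac edema above the DMSO baseline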
In short: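 Binary brightfield scoring of yolk sac edema at 120 hpf; DMSO baseline, gain-of-signal fitting. Dechorionated 5D larvae, one per well, static exposure 6–120 hpf, 28C, 0.64% DMSO. Dead embryos not scored.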

[6] = Tanguay_ZF_120hpf_AXIS_legacy: (Legacy) Oregon State University Tanguay Lab 120 Hour Post-fertilization zebrafish Assay for Body Axis Malformation (AID 2283635);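 for AC50: potency for an increased fraction of larvae scored with body axis malformation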
In short: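 Embryos: 5D wild-type, pronase-dechorionated 4 hpf; static exposure 6–120 hpf, 28C, sealed, dark, 1 embryo/well, 0.64% DMSO. 120 hpf axis malformation scored present/absent; dead embryos excluded. Analysed as gain of signal vs DMSO.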

[7] = Tanguay_ZF_120hpf_EYE_legacy: (Legacy) Oregon State University Tanguay Lab 120 Hour Post-fertilization zebrafish Assay for Eye Malformation (AID 2283636);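 note: binary presence or absence of eye malformation scored by brightfield in 120 hpf larvae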
In short: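 Static waterborne exposure of dechorionated zebrafish embryos (strain Tropical 5D), 6 to 120 hpf, sealed plates at 28C, 0.64% DMSO vehicle. Eye malformation is scored as a binary endpoint, with gain of signal analysed relative to DMSO.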

[8] = Tanguay_ZF_120hpf_SNOU_legacy: (Legacy) Oregon State University Tanguay Lab 120 Hour Post-fertilization zebrafish Assay for Snout Malformation (AID 2283637)
In short: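 Dechorionated zebrafish, individually housed from 6 hpf in covered, sealed wells at 28C with 0.64% DMSO vehicle, were examined at 120 hpf for snout malformation. Responses were binary and analysed positive-direction relative to DMSO.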

[9] = Tanguay_ZF_120hpf_JAW_legacy: (Legacy) Oregon State University Tanguay Lab 120 Hour Post-fertilization zebrafish Assay for Jaw Malformation (AID 2283638);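 for AC50: active means more embryos with jaw malformation than DMSO controls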
In short: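 Binary jaw-malformation calls at 120 hpf by brightfield imaging; DMSO (0.64% v/v) = baseline. Embryos: 5D wild-type, pronase-dechorionated, one per well from 6 hpf, static exposure, 28C, sealed, dark.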

[10] = molecular target: Cellular tumor antigen p53 (Homo sapiens) (UniProt P04637); experiment: TOX21_p53_BLA_p5_ratio: Tox21 HCT-116 p53 Agonism Beta-lactamase Assay, Ratio, Phase 5 (AID 2283599)
In short: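 HCT-116 cells carrying a p53-inducible beta-lactamase reporter were seeded at 4000 cells/well and dosed after 5 h with compound in DMSO (217-fold dilution). After 16 h at 37C, CCF4-AM substrate was added for 2 h, and the 460/530 nm emission ratio was scored as gain-of-signal versus DMSO.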

Measured: AC50

CCOP(=S)(OCC)Oc1ccc2c(C)c(Cl)c(=O)oc2c1
not listed: [10]
inactive: all other assays above

CCNc1nc(Cl)nc(NC(C)(C)C#N)n1
inactive: [10] | [3] | [4] | [5] | [7] | [8]

CC1(C(=O)Nc2ccc(O)c(Cl)c2Cl)CCCCC1
not listed: [1] | [10]
inactive: all other assays above

CCOP(=O)(NC(C)C)Oc1ccc(SC)c(C)c1 (centres undefined)
inactive: [1] | [2] | [3] | [4]
active: [5] 24.8 µM | [6] 22.1 µM | [7] 14.6 µM | [8] 20.9 µM | [9] 21.6 µM

CC(C1CC1)C(O)(Cn1cncn1)c1ccc(Cl)cc1 (centres undefined)
active: [5] 36.3 µM | [6] 24.8 µM | [7] 9.92 µM | [8] 9.24 µM | [9] 24.7 µM
inactive: [2] | [3] | [4]

CNC(=O)ON=C(SC)C(=O)N(C)C
not listed: [1] | [10]
inactive: all other assays above

Cc1nn(-c2cc(NS(C)(=O)=O)c(Cl)cc2Cl)c(=O)n1C(F)F
not listed: [1] | [10]
inactive: all other assays above

COP(=O)(OC)SCn1c(=O)oc2cc(Cl)cnc21
inactive: [2] | [3] | [4] | [6]
active: [10] 73.7 µM | [5] 44 µM | [7] 15.3 µM | [8] 47.5 µM | [9] 15.9 µM

CCOP(=S)(OCC)Oc1cc(C)nc(C(C)C)n1
active: [2] 36.1 µM
inactive: [1] | [2] | [3] | [4] | [5] | [8]

CCC(=O)Nc1ccc(Cl)c(Cl)c1
not listed: [1] | [10]
inactive: all other assays above

C#CC(C)(C)NC(=O)c1cc(Cl)cc(Cl)c1
not listed: [7] | [8]
inactive: all other assays above

CC(=NC#N)N(C)Cc1ccc(Cl)nc1
not listed: [1] | [10]
inactive: all other assays above

C[Si](Cn1cncn1)(c1ccc(F)cc1)c1ccc(F)cc1
inactive: [10] | [2] | [3] | [4]
active: [3] 55.6 µM | [5] 40.9 µM | [6] 10.3 µM | [7] 46.9 µM | [8] 12 µM | [9] 13.4 µM

CNC(=O)Oc1cccc2c1OC(C)(C)O2
not listed: [2] | [10]
inactive: all other assays above

CCOP(=S)(OCC)SCCSCC
not listed: [1] | [10]
inactive: all other assays above

CC(C)[C@H](C(=O)O[C@H](C#N)c1cccc(Oc2ccccc2)c1)c1ccc(Cl)cc1
inactive: [10] | [2] | [3] | [4]
active: [5] 3.2 µM | [6] 1.96 µM | [7] 2.82 µM | [8] 2.25 µM | [9] 5.13 µM

CC[C@H](C)[C@H]1O[C@]2(C=C[C@@H]1C)C[C@@H]1C[C@@H](C/C=C(\C)[C@@H](O[C@H]3C[C@H](OC)[C@@H](O[C@H]4C[C@H](OC)[C@@H](NC)[C@H](C)O4)[C@H](C)O3)[C@@H](C)/C=C/C=C3\CO[C@@H]4[C@H](O)C(C)=C[C@@H](C(=O)O1)[C@]34O)O2
active: [2] 14.9 µM | [3] 32.7 µM | [4] 5.52 µM | [5] 0.247 µM
inactive: [6] | [7] | [8] | [9]

CCCCSP(=O)(SCCCC)SCCCC
active: [5] 7.24 µM
not listed: [1] | [9] | [10]
inactive: all other assays above

N#CSCSC#N
inactive: [5] | [6] | [7] | [8]
active: [2] 66.3 µM and 68.4 µM | [3] 36.5 µM and 18.1 µM | [4] 34.6 µM

CCOP(=S)(Oc1cnc(C(C)(C)C)nc1)OC(C)C (centres undefined)
not listed: [10]
inactive: all other assays above

CN(C)C(=O)Nc1cccc(C(F)(F)F)c1
not listed: [10]
inactive: all other assays above

CN(C)NC(=O)CCC(=O)O
not listed: [10]
inactive: all other assays above

FC(F)C(F)(F)OCC(Cn1cncn1)c1ccc(Cl)cc1Cl (centres undefined)
inactive: [10] | [2] | [3] | [4]
active: [5] 43.2 µM | [6] 15.7 µM | [7] 47.5 µM | [8] 47 µM | [9] 11.7 µM

CCCCN(CC)c1c([N+](=O)[O-])cc(C(F)(F)F)cc1[N+](=O)[O-]
not listed: [1] | [3]
inactive: all other assays above

CSc1nnc(C(C)(C)C)c(=O)n1N
not listed: [10]
inactive: all other assays above

CC(Oc1cccc(Cl)c1)C(=O)O (centres undefined)
not listed: [1] | [10]
inactive: all other assays above

CSC1=N[C@@](C)(c2ccccc2)C(=O)N1Nc1ccccc1
active: [4] 12.6 µM | [5] 3.52 µM
not listed: [1] | [10]
inactive: all other assays above

COc1ccc(C(=CC(=O)N2CCOCC2)c2ccc(Cl)cc2)cc1OC
active: [5] 48.3 µM | [6] 9.11 µM | [7] 16.4 µM | [8] 35.4 µM | [9] 43.7 µM
inactive: [2] | [3] | [4]

CCc1cccc(C)c1N(C(=O)CCl)C(C)COC (centres undefined)
not listed: [1] | [9]
inactive: all other assays above

CCOC(=O)CC(SP(=O)(OC)OC)C(=O)OCC (centres undefined)
active: [6] 16.5 µM | [7] 12.1 µM
not listed: [1] | [10]
inactive: all other assays above

COc1cc(OC)nc(Sc2cccc(Cl)c2C(=O)O)n1
not listed: [10]
inactive: all other assays above

CON=C(C(=O)OC)c1ccccc1CON=C(C)c1cccc(C(F)(F)F)c1
inactive: [1] | [2] | [4] | [6]
active: [3] 1.65 µM | [5] 7.29 µM | [7] 5.22 µM | [8] 4.07 µM | [9] 5.3 µM
